Data as given in PubChem BioAssay (NCI).
Compounds without any hit were thinned out: in the full panel of roughly 83,000, 20% have a hit.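 Activity criterion: percent growth below 10, measured after cells in 96-well plates were exposed to a single compound concentration for 48 hours.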 Unmarked numbers belong to inactive results. Calls of active or inactive are those of the source.

Key:
Assay in all cases: NCI-60 one-dose screen, 48 h (100 = growth as untreated, 0 = no growth, -100 = all killed)
Details in all cases: 10 µM unless noted
[1] = test system: T-47D breast
[2] = test system: BT-549 breast
[3] = test system: MDA-MB-435 melanoma
[4] = test system: SW-620 colon
[5] = test system: HCT-116 colon
[6] = test system: HCC-2998 colon
[7] = test system: KM12 colon
[8] = test system: MCF7 breast

SMILES | growth [1] | growth [2] | growth [3] | growth [4] | growth [5] | growth [6] | growth [7] | growth [8]
O=C(CCC(=O)c1nc2ncccc2[nH]1)NN1C(=O)CSC1c1ccc(Cl)cc1 (stereo unspecified) | 90.7% | 120% | 99.7% | 81.4% | 86% | 112% | 94.7% | –
CC/C(Cc1ccccc1)=C(\c1ccc(OCCN2CCCCCC2)cc1)c1ccc(OC(=O)NCc2ccccc2)cc1 | 40.9% | 81.9% | 79.6% | 64.5% | 2.8% (active) | 65.2% | 67.9% | –
COc1ccc(C2=CN3CC=CCC3CC2=O)cc1 (stereo unspecified) | 90.6% | 90.7% | 106% | 101% | 93.1% | 100% | 104% | –
COc1cc(/C=C/c2cc(/C=C/c3ccc(O)c(OC)c3)n(C(=O)Nc3ccc(F)cc3)n2)ccc1O | 31.1% | -8.33% (active) | -2.32% (active) | 10.5% | 4.95% (active) | 6.92% (active) | 2.44% (active) | –
C=CC(=O)NCCOc1cccc(Nc2cc(NCCCNC(=O)C3CCC3)c(Br)cn2)c1 | -10.5% (active) | -59.5% (active) | -1.47% (active) | 2.26% (active) | 4.97% (active) | -43.7% (active) | 5.83% (active) | –
CCn1cc(C2=C(c3cn(C)c4ncccc34)C(=O)NC2=O)c2cccnc21 | 29.8% | 32.9% | 65% | 92.4% | 70.9% | 91.4% | 46.7% | –
C[Se]C(=O)CC1=C2C=C(F)C=CC2/C(=C\c2ccc(S(C)=O)cc2)C1C (stereo unspecified) | 48.7% | -89.8% (active) | -25.9% (active) | 4.55% (active) | 7.49% (active) | 68.9% | 50.1% | –
CN1CCN(CCCOc2ccc3ncnc(Nc4ccc(Oc5cccc(F)c5)c(Cl)c4)c3c2)CC1 | 20.8% | 90.4% | -84.8% (active) | -71.9% (active) | -63.6% (active) | – | 6.17% (active) | 3.01% (active)
Nc1n[nH]c2ccc([C@@H]3Nc4cc5[nH]ncc5cc4[C@H]4C5CCC(C5)[C@@H]34)cc12 (stereo partly specified) | 51.9% | 11.3% | -41.2% (active) | 21.6% | 8.92% (active) | 18.1% | 15.6% | –
COc1ccc(C/C(C)=C(/c2ccc(OCCN3CCCCCC3)cc2)c2ccc(OC(=O)NCc3ccccc3)cc2)cc1 | 50.8% | 100% | 95.3% | 81.4% | 64.7% | 89.1% | 80.9% | –
CCCC(O)Cn1ncc(C(=O)OCC)c1NC(=O)NCc1cccc(F)c1 (stereo unspecified) | 88.2% | 78.5% | 101% | 107% | 71.6% | 90.6% | 105% | –
CC(C)C[C@@H](C(=O)N[C@H](C(=O)OC1CCCC1)c1ccccc1)[C@H](O)C(=O)NO | 36.7% | 69.7% | 49.4% | 49.8% | 56.7% | 94.4% | 65.7% | –
Cc1ncc(C(=O)Nc2ccc(CN3CCN(C)CC3)c(C(F)(F)F)c2)cc1C#Cc1cnc(N)c2cnccc12 | 8.63% (active) | 14.6% | 6.4% (active) | -55.3% (active) | -86.1% (active) | -1.5% (active) | 9.54% (active) | –
